Hits are enriched below; roughly 11% of the tested compounds scored in any of these assays.
AmpC detergent – qHTS Inhibitors of AmpC Beta-Lactamase (assay with detergent); AID 485294, 2010; AmpC hydrolysis of nitrocefin, absorbance 480 nm, 0.01% Triton; 0.041% of 370,000 active; Potency, µM (doses to about 114 µM), for inactives: top-dose activity change, negative = inhibition, usual class: inhibitors; P00811;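 also: 0% = no-compound wells and -100% = no-enzyme wells; nearly all actives have a fitted effect of over 25% in size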
Target sequence (P00811 whole entry, looked up): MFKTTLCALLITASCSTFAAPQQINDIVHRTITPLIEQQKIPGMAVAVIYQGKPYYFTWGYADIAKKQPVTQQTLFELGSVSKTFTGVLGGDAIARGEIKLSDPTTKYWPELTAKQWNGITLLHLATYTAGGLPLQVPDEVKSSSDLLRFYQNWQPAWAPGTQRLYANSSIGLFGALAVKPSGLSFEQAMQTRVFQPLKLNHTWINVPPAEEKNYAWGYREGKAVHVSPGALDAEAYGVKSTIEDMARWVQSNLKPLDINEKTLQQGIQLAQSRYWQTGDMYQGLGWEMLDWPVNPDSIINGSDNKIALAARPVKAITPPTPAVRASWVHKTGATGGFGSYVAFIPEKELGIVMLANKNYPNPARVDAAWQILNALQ
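AmpC (5.3 nM in the dispensed reagent) in 20 mM phosphate pH 7.0 with 0.01% (detergent screen) or 0.0001% Triton X-100 was preincubated with compounds for 15 min at room temperature. Nitrocefin was then added from an 800 uM solution, and hydrolysis was followed at 480 nm.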
HCV inh – qHTS Assay for Inhibitors of Hepatitis C Virus (HCV). Potency, µM (top dose mostly 41.8 µM), for inactives: at the top dose activity change, negative = inhibition, most hits filed as inhibitors. Huh7.5.1 HCVcc-Cre infection, luciferase reporter, 44 h. AID 651820, 2012. 3.4% of 340,000 active
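Cells (1,000/well) were plated 4 h before compound, then infected with HCVcc-Cre virus (~0.5 moi). After 44 h further culture, infection was read as luciferase luminescence following a 15 min substrate incubation at room temperature.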
AMA1-RON2 inh – qHTS for Inhibitors of AMA1-RON; Towards Development of Antimalarial Drug Lead: Primary Screen; Plasmodium falciparum AMA1 (3D7) - RON2 peptide interaction; AlphaScreen AMA1-biotinylated RON2 peptide binding; Potency, µM (titrated, usually from 58.2 µM), inactives show at the highest dose activity change, negative = inhibition, most hits filed as inhibitors; 0.2% of 360,000 active; AID 720542, 2013;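 also: 0% = vehicle wells and -100% = peptide control; nearly all actives have a fitted effect of over 45% in size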
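AMA1 (3D7) with his tag at 25 nM final met compounds first, then biotinylated RON2 peptide at 25 nM; detection used donor plus acceptor beads, 10 µg/mL apiece, read by AlphaScreen after 30 min at room temperature.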
Pf growth 96h – Primary qHTS for delayed death inhibitors of the malarial parasite plastid, 96 hour incubation; P. falciparum luciferase reporter growth, 96 h; Potency, µM (highest dose often 28.7 µM), for inactives: at the highest dose activity change, negative = inhibition, most hits filed as inhibitors; 6.9% of 320,000 active; AID 504834, 2011
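P. falciparum expressing integrated firefly luciferase grown in erythrocytes (2% hematocrit, 0.05% parasitemia final) with compounds for 96 hours at 37 C, 5% CO2. Growth inhibition read as loss of luminescence after adding luciferase detection reagent.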
Pf growth 48h – Primary qHTS for delayed death inhibitors of the malarial parasite plastid, 48 hour incubation; P. falciparum luciferase growth in erythrocytes, 48 h; Potency, µM (titrated, usually from 28.7 µM), for inactives: at the highest dose activity change, negative = inhibition, most hits filed as inhibitors; 5.9% of 310,000 active; AID 504832, 2011
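Erythrocytes infected with P. falciparum carrying an integrated firefly luciferase reporter (2% hematocrit, 0.1% parasitemia final) were exposed to compounds in RPMI 1640 with 0.5% Albumax at 37 C, 5% CO2. Growth inhibition was scored as reduced luminescence.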
AmpC no deterg – qHTS Inhibitors of AmpC Beta-Lactamase (assay without detergent) | P00811 | AmpC nitrocefin hydrolysis, absorbance 480 nm, 0.0001% Triton | Potency, µM (top dose mostly 57.1 µM), for inactives: top-dose activity change, negative = inhibition, usual class: inhibitors | 0.52% of 330,000 active | AID 485341, 2010;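 also: plate controls were no compound for no effect and no enzyme for full effect; nearly all actives have a fitted effect of over 20% in size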
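20 mM phosphate pH 7.0 + 0.01% (detergent screen) or 0.0001% Triton X-100; 5.3 nM AmpC reagent; cpd preinc 15 min RT; nitrocefin (800 uM stock) to start; A480 q20 s × 4 min; Activity was normalised to no-enzyme and no-compound control wells.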
An asterisk follows results filed as active; ? = inconclusive; nt = not tested or not shown; [ ] = another dose, or the depositor's remark. Calls follow the shape of the dose curve; as a rule, active = well fitted curve in the direction sought with a large enough effect; inconclusive = small, poorly fitted or top-dose-only effect, or another doubt; inactive = no such curve, though single readings can be large; an effect the other way counts as inactive or inconclusive. Unless noted, % is scaled to controls: 0 for no effect and ±100 for the full control effect; potency is read from the fitted curve at half-maximal effect.

SMILES	AmpC detergent	HCV inh	AMA1-RON2 inh	Pf growth 96h	Pf growth 48h	AmpC no deterg
Cc1cccc(Nc2nc(N)nc(CCl)n2)c1	0%	3.2µM*	16%	9.3µM*	?	-16%
Cc1ccc(C(=O)OCc2cc(=O)n3nc(CC(C)C)sc3n2)cc1	3%	nt	nt	nt	nt	nt
O=C(NNc1c(Cl)cc(Cl)cc1Cl)c1cccc([N+](=O)[O-])c1	-13%	10µM*	15%	?	-21%	-40%
CCc1ccccc1-n1cnc2cc(C(=O)NC3CCCCCC3)ccc21	3%	nt	nt	nt	nt	nt
Cc1cccc(C)c1OCc1nc2c3cnn(-c4cccc(F)c4)c3ncn2n1	11%	nt	nt	nt	nt	nt
Cc1ccc(Cn2c(C(=O)NCc3ccccc3Cl)cc3sccc32)cc1	-1%	nt	nt	nt	nt	nt
Cc1cccc(C(=O)Nc2cccc(OCc3cc(=O)n4cccc(C)c4n3)c2)c1	27%	nt	nt	nt	nt	nt
Oc1ccccc1-c1nc2ccccc2nc1-c1ccccc1	1%	8%	-12%	?	15µM*	-27%
COc1ccc(Br)cc1C(=O)Nc1ccccc1N1CCCC1	nt	?	-11%	nt	nt	nt
CCOC(=O)C1=C(c2ccccc2)N=c2s/c(=C\c3ccc(O)cc3)c(=O)n2C1c1cccs1 (stereo unspecified)	-7%	10µM*	?	2.6µM*	2.9µM*	-45%
COC(=O)C(Cc1c[nH]c2ccccc12)NC(=O)COc1ccc(Cl)cc1Cl (stereo unspecified)	14%	nt	nt	nt	nt	nt
CCOC(=O)c1c(C)[nH]c(C)c1C(=O)CN1C(=O)NC(CC(C)C)C1=O (stereo unspecified)	-8%	-12%	16%	26%	9.3µM*	4%
O=C(CCC1N=C2c3ccccc3N=C(SCc3ccc(F)cc3)N2C1=O)N1CCN(c2ccccc2)CC1 (stereo unspecified)	18%	nt	nt	nt	nt	nt
Cn1cc(S(=O)(=O)N2CCCCCC2)cc1C(=O)NCc1ccccc1Cl	8%	nt	nt	nt	nt	nt
CS(=O)(=O)Nc1ccc(C2=NN(C(=O)CCCC(=O)O)C(c3cccs3)C2)cc1 (stereo unspecified)	-4%	23%	0%	1.9µM*	-16%	2%
CN(C)c1ccccc1C(=O)N1CCCC(Nc2ccc(F)cc2)C1 (stereo unspecified)	-2%	13%	-1%	13µM*	-9%	33%
O=C(NCc1ccc2c(c1)CCN2C(=O)c1ccc(F)cc1)c1ccco1	-8%	nt	nt	nt	nt	nt
O=C(O)CCn1cc(/C=C2/NC(=S)N(c3ccccc3)C2=O)c(-c2ccccc2)n1	?	7%	26%	3.7µM*	-14%	-25%
O=C(O)CC1SC(=Nc2ccccc2)N(c2ccccc2)C1=O (stereo unspecified)	8%	15%	8%	?	4%	-16%
COc1nc2ccccc2cc1-c1noc(-c2cccnc2)n1	?	nt	nt	?	3%	-24%
c1ccc2c(Nc3ccc(N4CCOCC4)cc3)nc(N3CCOCC3)nc2c1	-10%	?	7%	-24%	?	22%
CCOC(=O)Cc1csc(NC(=O)CSc2ncnc3c2cnn3-c2ccc(OC)cc2)n1	-13%	?	4%	?	9.3µM*	-18%
COC(=O)c1c(C)cc(C)n2c1nc1ccccc12	1%	?	-1%	7.4µM*	12%	-19%
CNc1c(NC(=O)c2cc(OC)cc(OC)c2)c(=O)oc2ccccc12	12%	nt	nt	nt	nt	nt
O=C(O)CSc1cc(NS(=O)(=O)c2cccc([N+](=O)[O-])c2)c2ccccc2c1O	0%	11µM*	-13%	?	10µM*	-30%
SMILES	AmpC detergent	HCV inh	AMA1-RON2 inh	Pf growth 96h	Pf growth 48h	AmpC no deterg
NC(=O)c1nsc(C(=O)N(c2ccccc2)C(C(=O)NCC2CCCO2)c2ccc3ncccc3c2)c1N (stereo unspecified)	7%	-14%	-5%	?	12µM*	93%
Cc1nn(-c2ccccc2)nc1CNC(=O)c1ncoc1-c1ccccc1	-4%	10µM*	19%	5%	9%	-14%
CC(=O)Nc1ccc(C(=O)Nc2ccc3c(c2)OCO3)cc1	-13%	7%	30%	2.3µM*	31%	-14%
COc1ccccc1Oc1ccc2c(c1)C(=O)N(c1ccc(C)cc1)C2=O	-7%	-4%	-13%	45%	0%	-16%
CCC[C@@H]1C[C@@H](C(=O)NC(C(C)Cl)[C@H]2O[C@H](SC)[C@H](O)[C@@H](O)[C@H]2O)N(C)C1 (stereo partly specified)	-8%	9%	-10%	0.0033µM*	?	18%
COc1cc(-c2ccccc2)nc(N)n1	0%	3%	7%	3.3µM*	nt	-7%
COc1cc(NC(=S)NC(=O)c2c(OC)cccc2OC)ccc1NC(=O)c1cccs1	3%	?	17%	9%	5.2µM*	-2%
CN(C)S(=O)(=O)c1ccc(N2CCCC2)c(C(=O)Nc2nccs2)c1	nt	-27%	0%	nt	nt	-18%
CC1(c2ccc(Cl)cc2)CC(C)(C)N(C(=O)c2cccc(F)c2)c2ccccc21 (stereo unspecified)	20%	nt	nt	nt	nt	nt
CSc1ccc(-c2nc3cnccn3c2Nc2ccc3c(c2)OCO3)cc1	-9%	?	?	0%	nt	10%
COc1ccc(-c2cc(C3CCN(c4ccc(C(C)=O)cc4[N+](=O)[O-])CC3)[nH]n2)cc1	-7%	11µM*	?	?	?	-4%
Cc1nnc(N2CCC(C(=O)N3CCCCCC3)CC2)c2nn(-c3ccc(Cl)cc3)c(C)c12	-2%	8.9µM*	-6%	-14%	?	84%
CC(C)Oc1ccc(C(=O)N2CC(=O)Nc3ccc(F)cc3C2c2ccc(F)cc2)cc1 (stereo unspecified)	10%	nt	nt	nt	nt	nt
CC(Oc1ccc2c(-c3ccccc3)cc(=O)oc2c1)C(=O)NCc1ccccn1 (stereo unspecified)	?	25µM*	7%	0%	-1%	75%
COc1cccc(/C=N\NC(=O)c2ccc(Cn3cc(Br)c([N+](=O)[O-])n3)o2)c1O	4%	2.8µM*	42%	?	?	12%
Cc1cc(C)c2c(n1)sc1c(O)cc(=O)[nH]c12	2%	4%	-17%	7.4µM*	18%	-5%
O=C(Nc1cccc2ccccc12)c1ccc(Br)o1	-7%	-15%	9%	15µM*	16%	-7%
